Assay results from PubChem BioAssay (NCI).
The panel holds about 83,000 compounds, 20% with a hit somewhere; the sample as a whole holds those more often.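 A percent growth of 40 corresponds to 60% growth inhibition; 0 means no net growth; -100 means all cells died. Active threshold: below 10.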 Calls of active or inactive are those of the source.

What was measured:
Assay in all cases: NCI-60 one-dose screen, 48 h (100 = growth as untreated, 0 = no growth, -100 = all killed)
Settings in all cases: 10 µM unless noted
NCI-H23 lung = system: NCI-H23 lung
NCI-H226 lung = system: NCI-H226 lung
NCI-H322M lung = system: NCI-H322M lung
HOP-62 NSCLC = system: HOP-62 NSCLC
NCI-H460 lung = system: NCI-H460 lung
HOP-92 NSCLC = system: HOP-92 NSCLC
NCI-H522 lung = system: NCI-H522 lung
A549/ATCC NSCLC = system: A549/ATCC NSCLC
786-0 renal = system: 786-0 renal
COLO 205 colon = system: COLO 205 colon
DU-145 prostate = system: DU-145 prostate
K-562 leukemia = system: K-562 leukemia
MALME-3M melanoma = system: MALME-3M melanoma
MDA-MB-231 breast = system: MDA-MB-231 breast
RXF 393 renal = system: RXF 393 renal
SF-268 CNS = system: SF-268 CNS
SF-295 CNS = system: SF-295 CNS
SF-539 CNS = system: SF-539 CNS
M14 melanoma = system: M14 melanoma

Measured: growth

Cc1cccc2cc(/C=C/C(=O)/C=C/c3ccc(Cl)cc3)c(=O)[nH]c12
inactive: NCI-H23 lung 62.8% | NCI-H226 lung 62.1% | NCI-H322M lung 88.8% | HOP-62 NSCLC 64.6% | NCI-H460 lung 73.1% | HOP-92 NSCLC 96.3% | NCI-H522 lung 48.4% | A549/ATCC NSCLC 65.6% | 786-0 renal 14.5% | COLO 205 colon 37.8% | DU-145 prostate 39.1% | K-562 leukemia 10.8% | MALME-3M melanoma 106% | MDA-MB-231 breast 25.7% | RXF 393 renal 36.8% | SF-268 CNS 62% | SF-295 CNS 83.8% | SF-539 CNS 69.7% | M14 melanoma 30.5%

Cc1cc(NC(=O)COC(=O)c2sc3cc(F)ccc3c2Cl)no1
inactive: NCI-H23 lung 108% | NCI-H226 lung 101% | NCI-H322M lung 112% | HOP-62 NSCLC 96.2% | NCI-H460 lung 116% | HOP-92 NSCLC 91.8% | NCI-H522 lung 99.3% | A549/ATCC NSCLC 103% | 786-0 renal 101% | COLO 205 colon 104% | DU-145 prostate 116% | K-562 leukemia 111% | MALME-3M melanoma 100% | MDA-MB-231 breast 98.6% | RXF 393 renal 32.6% | SF-268 CNS 120% | SF-295 CNS 112% | SF-539 CNS 105% | M14 melanoma 102%

CN(C)C/C=C/C(=O)Nc1cc2c(Nc3cccc(Cl)c3F)ncnc2cc1OCCOC(F)F
active: NCI-H322M lung 7.68% | HOP-92 NSCLC -29% | NCI-H522 lung -19.2% | RXF 393 renal 6.09%
inactive: NCI-H23 lung 60.9% | NCI-H226 lung 40.3% | HOP-62 NSCLC 39.3% | NCI-H460 lung 67.4% | A549/ATCC NSCLC 25.2% | 786-0 renal 18.5% | COLO 205 colon 56.7% | DU-145 prostate 31.3% | K-562 leukemia 18.1% | MALME-3M melanoma 38.5% | MDA-MB-231 breast 17.6% | SF-268 CNS 41.9% | SF-295 CNS 55.2% | SF-539 CNS 36.7% | M14 melanoma 67.5%

COc1ccc(/C(=N/O)c2cc(OC)c(OC)c(OC)c2)c(OC)c1N
inactive: NCI-H23 lung 51.9% | NCI-H226 lung 80.7% | NCI-H322M lung 48.4% | HOP-62 NSCLC 33.7% | NCI-H460 lung 14.5% | HOP-92 NSCLC 53.2% | A549/ATCC NSCLC 45.6% | 786-0 renal 30.6% | COLO 205 colon 20.2% | DU-145 prostate 39% | K-562 leukemia 14.7% | MALME-3M melanoma 53.1% | MDA-MB-231 breast 55.3% | RXF 393 renal 23.2% | SF-268 CNS 49.1% | M14 melanoma 21%
active: NCI-H522 lung 0.281% | SF-295 CNS 6.4% | SF-539 CNS 3.96%
